HEK cytotox – HEK 293 cell cytotoxicity | HEK 293 viability, ATP luminescence (CellTiter-Glo), 48-72 h | Potency, µM (top dose mostly 115 µM), without a hit: top-dose activity change, negative = cytotoxicity, usual class: inhibitors | 94,000 tested, 6.6% active | AID 1345083; active means well fitted curve in the direction sought with a large enough effect; inconclusive means small, poorly fitted or top-dose-only effect, or another doubt; inactive means no such curve, though single readings can be large; an effect the other way counts as inactive or inconclusive; further: on the % scale 0 is the no-effect control and ±100 the full control effect; nearly all actives have a fitted effect of over 60% in size
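Cells seeded first (HEK 293, 250 cells/well), then compound added by pintool. Incubation ran 48 or 72 hr at 37 degree Celsius. CellTiter-Glo was added and luminescence imaged after 10 min at room temperature.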
3T3 cytotox – kills NIH 3T3 cells; NIH 3T3 viability, CellTiter-Glo ATP luminescence, 48-72 h; Potency, µM (titrated, usually from 96.7 µM), without a hit: at the top dose activity change, negative = cytotoxicity, actives largely listed as inhibitors; 94,000 tested, 4.3% active; AID 1345082; active means well fitted curve in the direction sought with a large enough effect; inconclusive means small, poorly fitted or top-dose-only effect, or another doubt; inactive means no such curve, though single readings can be large; an effect the other way counts as inactive or inconclusive; further: on the % scale 0 is the no-effect control and ±100 the full control effect; nearly all actives have a fitted effect of over 55% in size
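First NIH 3T3 cells are plated at 400 cells/well; next compound is pinned in; then plates incubate 48 or 72 hr at 37 °C; finally CellTiter-Glo is added and luminescence read after 10 min.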
FLuc inh – inhibitors of firefly (Photinus pyralis) luciferase; AID 1347043; 76,000 tested, 2.5% active; purified P. pyralis luciferase, luminescence, biochemical; Potency, µM (top dose mostly 115 µM), usual class: inhibitors; P08659; active means well fitted curve in the direction sought with a large enough effect; inconclusive means small, poorly fitted or top-dose-only effect, or another doubt; inactive means no such curve, though single readings can be large; an effect the other way counts as inactive or inconclusive; further: on the % scale 0 is the no-effect control and ±100 the full control effect; nearly all actives have a fitted effect of over 65% in size
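Luminescence read by CCD imager after adding enzyme (10nM final) to wells holding compound, titrated in qHTS. Substrates 10uM each D-luciferin and ATP; buffer 50mM Tris acetate pH 7.5, 10mM Mg acetate, Tween-20, BSA.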
hNpr1 antagonist – antagonists of human natriuretic peptide receptor Npr1; P16066; HEK293 hNpr1 GloSensor cGMP, ANP-stimulated luminescence; Potency, µM (series often up to 46.3 µM), without a hit: at the highest dose activity change, negative = inhibition, actives largely listed as inhibitors; 76,000 tested, 1.6% active; further: on the % scale 0 is the no-effect control and ±100 the full control effect; nearly all actives have a fitted effect of over 60% in size
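Compound pre-incubated 30 min at room temperature on GloSensor-loaded HEK293 cells stably carrying hNpr1 and the pGS-40F cGMP biosensor. Stimulation uses hNppA at 0.1 nM final; luminescence is taken at baseline and 20 min post-agonist.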
NPR1 antag cnf – hNpr1 antagonism, confirmation assay; shares compounds with hNpr1 antagonist; HEK293 hNpr1 cGMP GloSensor luminescence, ANP-stimulated; Potency, µM (series often up to 57.6 µM), for the others: at the highest dose activity change, negative = inhibition, most hits filed as inhibitors; 1,400 tested, 76% active; AID 1347044; further: nearly all actives have a fitted effect of over 70% in size
Npr2 selectivity – selectivity test of Npr1 antagonists against human Npr2. shares compounds with hNpr1 antagonist. 1,400 tested, 67% active. Potency, µM (doses to about 57.6 µM), for the others: at the top dose activity change, negative = inhibition, usual class: inhibitors. HEK293 hNpr2 GloSensor cGMP luminescence, CNP-stimulated. AID 1347046; further: nearly all actives have a fitted effect of over 70% in size
FLuc counter – FLuc enzyme inhibition, Npr1 counter-screen; 1,400 tested, 0.7% active; purified FLuc enzyme, luminescence, Km substrate; shares compounds with hNpr1 antagonist; Potency, µM (series often up to 57.6 µM), inactives show at the top dose activity change, negative = inhibition, usual class: inhibitors; active means well fitted curve in the direction sought with a large enough effect; inconclusive means small, poorly fitted or top-dose-only effect, or another doubt; inactive means no such curve, though single readings can be large; an effect the other way counts as inactive or inconclusive; further: 0% is about no effect
GloSensor ctrl – counter-screen for Npr1 antagonists: GloSensor control cell line; shares compounds with hNpr1 antagonist; HEK293 GloSensor cGMP, SNP-stimulated, luminescence; Potency, µM (top dose mostly 57.6 µM), inactives show at the highest dose activity change, negative = inhibition, most hits filed as inhibitors; 1,400 tested, 69% active; further: on the % scale 0 is the no-effect control and ±100 the full control effect; nearly all actives have a fitted effect of over 70% in size
* hit, by the source's call; [ ] = remark or other dose. A selection: hits, their analogues and other compounds. The true share with any hit is near 11%. Unless noted, the call rests on the fitted dose curve. Potency means the concentration at half of the fitted maximal effect.

Screening CC1(C)[C@H](Cc2cc(CN3CCCCC3)on2)C[C@@H]1NC(=O)c1ccccc1 returned HEK cytotox inconclusive, 3T3 cytotox inconclusive, FLuc inh inactive and hNpr1 antagonist 0.3%[70.6 µM].
Screening COc1ccc(-c2noc(CC3CCN(C(=O)c4ccc(OC)c(OC)c4)CC3)n2)cc1 returned HEK cytotox inconclusive, 3T3 cytotox inconclusive, FLuc inh inactive, hNpr1 antagonist 3.55µM*, NPR1 antag cnf 6.85µM*, Npr2 selectivity 6.85µM*, FLuc counter 0.5% and GloSensor ctrl 5.44µM*.
COCC(NC(=O)c1ccc2nc(C3CCCCC3)oc2c1)c1ccnn1C (stereo not drawn) was read as HEK cytotox inconclusive, 3T3 cytotox -23.7%, FLuc inh inactive, hNpr1 antagonist inconclusive, NPR1 antag cnf -29.3%, Npr2 selectivity inconclusive, FLuc counter 4.8% and GloSensor ctrl -8.6%.
For O=C(Cc1c[nH]c2ncc(-c3ccccc3C(F)(F)F)cc12)N1CCOCC1 the results were HEK cytotox inconclusive, 3T3 cytotox inconclusive, FLuc inh inactive, hNpr1 antagonist 2µM*, NPR1 antag cnf 4.44µM*, Npr2 selectivity 8.86µM*, FLuc counter 1.1%[86.2 µM] and GloSensor ctrl 3.96µM*.
CCc1cc(N2CCCC(C(=O)c3sccc3C)C2)ncn1 (stereo not drawn) was read as HEK cytotox 31.6µM*, 3T3 cytotox -38.8%, FLuc inh inactive, hNpr1 antagonist 7.08µM*, NPR1 antag cnf 7.69µM*, Npr2 selectivity 12.2µM*, FLuc counter 2.9% and GloSensor ctrl 7.69µM*.
Screening CCN(CC)C(=O)c1cc2c(s1)CCC(C(=O)Nc1ccc(OC)c(F)c1)C2 (stereo not drawn) returned HEK cytotox inconclusive, 3T3 cytotox inconclusive, FLuc inh inactive, hNpr1 antagonist 12.6µM*, NPR1 antag cnf 24.3µM*, Npr2 selectivity 21.7µM*, FLuc counter -1.6% and GloSensor ctrl 24.3µM*.
Screening Cc1nn(C)c(C)c1C(C)NC(=O)c1ccc(CC2CCN(C(=O)C3CC3)CC2)cc1 (stereo not drawn) returned HEK cytotox inconclusive, 3T3 cytotox inconclusive, FLuc inh inactive, hNpr1 antagonist 11.2µM*, NPR1 antag cnf 17.2µM*, Npr2 selectivity 17.2µM*, FLuc counter 8.1% and GloSensor ctrl 15.3µM*.
`CCCn1cc(C(=O)NC(C)c2cnn(-c3cccc(F)c3)c2C)c(C)n1` (stereo not drawn) gave HEK cytotox inconclusive, 3T3 cytotox -31.0%, FLuc inh inactive, hNpr1 antagonist 2.82µM*, NPR1 antag cnf 4.32µM*, Npr2 selectivity 6.11µM*, FLuc counter 4.1% and GloSensor ctrl 3.06µM*.
`O=C(Cn1cccc1-c1nc(-c2ccc3c(c2)OCO3)no1)Nc1ccc(Cl)cc1` gave HEK cytotox 6.1%, 3T3 cytotox -7.5%, FLuc inh inactive and hNpr1 antagonist 0.2%.
`Cc1ccc(C(=O)N2CCCC3(CNc4ncccc4[S+](=O)([O-])N3)C2)cc1` (stereo not drawn) gave HEK cytotox -20.6% and 3T3 cytotox -14.8%.
Cc1ccc(NC(=O)c2cn3cc(-c4ccccc4)sc3n2)cc1 was read as HEK cytotox -20.8%[172 µM] and 3T3 cytotox -30.0%[138 µM].
Screening COc1ccc(C2(C(=O)N3CCCCCC3c3nc(C4CC4)no3)CC2)cc1 (stereo not drawn) returned HEK cytotox inconclusive, 3T3 cytotox inconclusive, FLuc inh inactive and hNpr1 antagonist -14.9%.
`Cc1ccc(-c2noc([C@@H]3C[C@@H](O)CN3C3CCN(C)CC3)n2)cc1F` gave HEK cytotox inconclusive, 3T3 cytotox inconclusive, FLuc inh inactive and hNpr1 antagonist 5.5%[70.6 µM].
Screening O=C(NC1CCCC1)c1cc(C2CC2)nc2onc(C3CCNCC3)c12 returned HEK cytotox -16.5% and 3T3 cytotox -24.4%.
Screening Cc1ccc(CNc2ccc3nnc(C(C)C)n3n2)o1 returned HEK cytotox inconclusive, 3T3 cytotox inconclusive, FLuc inh inactive and hNpr1 antagonist 1.1%.
COc1cc(OC)cc(C(=O)N2CCCN(c3cc(-c4ccc(F)cc4)[nH]n3)CC2)c1 was read as HEK cytotox inconclusive, 3T3 cytotox -27.3%, FLuc inh inactive and hNpr1 antagonist -5.6%.
`Cc1ccc([S+](=O)([O-])N2CCCC(C(=O)N3CCC(c4nc5ncccc5[nH]4)C3)C2)cc1` (stereo not drawn) gave HEK cytotox inconclusive and 3T3 cytotox -28.1%.
`CSc1ccc(-c2cccc(C(=O)NCCNC(=O)c3cccc(Cl)c3)c2)cc1` gave HEK cytotox -28.7% and 3T3 cytotox -27.9%.
`CC(C)c1ccc(NC(=O)c2cc3n(n2)CC(c2ccc(Cl)cc2)OC3)cc1` (stereo not drawn) gave HEK cytotox inconclusive, 3T3 cytotox -19.6%, FLuc inh inactive, hNpr1 antagonist 10µM*, NPR1 antag cnf 13.7µM*, Npr2 selectivity inconclusive, FLuc counter -15.2% and GloSensor ctrl 10.9µM*.
`CC(C)C(=O)NC1CCN(c2ccc3nnc(-c4ccccc4)n3n2)C1` (stereo not drawn) gave HEK cytotox -19.7% and 3T3 cytotox -17.7%.
Screening CN1CCN(C(=O)C(C)(C)Oc2nn(CC3CC3)c3ccc(CN4CCCC4)cc23)CC1 returned HEK cytotox -25.4%[172 µM], 3T3 cytotox inconclusive, FLuc inh inactive and hNpr1 antagonist 1.9%[70.6 µM].
